In PubChem BioAssay:
Active and inactive are the calls of the source.

Assays:
[1] = binders of probe aFSTL3 on microarray, primary screen, stem cell growth factor project, biochemical, small-molecule microarray, fluorescence 635/667 (AID 1064); details: higher = more signal;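 note: measures binding of the biotinylated anti-FSTL3 antibody to printed compounds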
[2] = binders from COS7 lysate, DM2A8 probe, primary screen, torsin A project, cell lysate, small-molecule microarray, fluorescence 635/667 (AID 1065); details: higher = more signal, COS7 lysate expressing mutant human TOR1A
[3] = binders of probe aFGF2 on microarray, primary screen, stem cell growth factor project, biochemical, small-molecule microarray, fluorescence 635/667 (AID 1067); details: higher = more signal;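 note: measures binding of biotinylated aFGF2 protein to printed compounds on slides; z-score merges feature fluorescence and signal-to-noise across triplicate slides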
[4] = binders of probe aFGF10 on microarray, primary screen, stem cell growth factor project, biochemical, small-molecule microarray, fluorescence 635/667 (AID 1071); details: higher = more signal;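 note: score merges 667 nm spot intensity and signal to noise from triplicate slides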
[5] = target: Neurogenic locus notch homolog protein 2 (Homo sapiens) (UniProt Q04721); assay: Notch2 binders on small-molecule microarrays, primary screen, biochemical, small-molecule microarray, 635 nm fluorescence, stem cell growth factors (AID 1073); details: Notch2 binding, higher = more signal
[6] = target: Pro-neuregulin-1, membrane-bound isoform (Homo sapiens) (UniProt Q02297); assay: NRG1 binders on small-molecule microarrays, primary screen, psychiatric disease protein project, biochemical, small-molecule microarray, fluorescence 635/667 (AID 1075); details: NRG1 binding, 635 nm fluorescence, higher = more signal;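 note: score combines 667 nm spot fluorescence with signal to noise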
[7] = tested on: Neuregulin-1 EGF-like domain; assay: binders of neuregulin-1 EGF-like domain, primary screen, biochemical, small-molecule microarray, 635 nm fluorescence (AID 1081); details: small-molecule microarray binding, higher = more signal;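 note: binding of the protein to compounds printed on small-molecule microarray slides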
[8] = FRG1 promoter luciferase signal modulators, primary screen, FRG1 inhibition for FSHD, cell-based, C2C12 myotubes, firefly/Renilla luciferase, luminescence (AID 1084); details: higher = more signal, called active from +8 up or from −8 down
[9] = binders of probe aFST on microarray, primary screen, stem cell growth factor project, biochemical, small-molecule microarray, fluorescence 635/667 (AID 1086); details: higher = more signal;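 note: score merges 667 nm fluorescence with signal-to-noise of each printed compound spot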
[10] = binders of probe aHhip on microarray, primary screen, stem cell growth factor project, biochemical, small-molecule microarray, fluorescence 635/667 (AID 1087); details: higher = more signal;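 note: score merges spot fluorescence at 667nm with spot signal to noise ratio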
[11] = tested on: PRMT1 (protein arginine N-methyltransferase 1); assay: PRMT1 binders on small-molecule microarrays, primary screen, biochemical, small-molecule microarray, 635 nm fluorescence (AID 1088); details: small-molecule microarray binding, higher = more signal;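 note: binding of Prmt1 protein to compounds spotted on small-molecule microarray slides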
[12] = yeast growth modulation, basal conditions, primary screen, YJM789 clinical isolate, OD600, 24 h (AID 1089);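 note: growth of clinical yeast isolate S. cerevisiae YJM 789 seeded 1000 cells per well; test concentration not given here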; details: S. cerevisiae YJM789 growth, higher = more signal, called active from +8 up or from −8 down
[13] = fission yeast growth modulation, primary screen, strain 972, OD600, 24 h, no modulator (AID 1090);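 note: basal condition with compound alone and no growth modifier present; test concentration not given here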; details: S. pombe 972 growth, higher = more signal, called active from +8 up or from −8 down
[14] = S. cerevisiae growth modulation with rapamycin, primary screen, strain BY4716, OD600, 96 h (AID 1091); details: higher = more signal, called active from +8 up or from −8 down; note: test concentration not given here
[15] = target: Torsin-1A-interacting protein 2 (Homo sapiens) (UniProt Q8NFQ8); assay: LULL1 binders on small-molecule microarray, primary screen, cell lysate, human LULL1 lysate, 635/667 nm fluorescence (AID 1092); details: hLULL1 lysate binding, 635 nm fluorescence, higher = more signal;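 note: probe is lysate of COS7 cells overexpressing human LULL1; score merges per-feature 667 nm fluorescence with signal-to-noise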
[16] = E. coli growth modulation, two-sided OD650, primary screen, E. coli filamentation project, strain DRC41, 24 h (AID 1093); details: OD650, 24 h, higher = more signal, called active from +8 up or from −8 down;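 note: MC1000 strain lacking acrAB efflux and sulA so SOS filamentation is blocked; test concentration not given here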
[17] = small-molecule microarray binders of probe aLefty2, primary screen, biochemical, biotinylated probe, 635/667 nm fluorescence (AID 1094); details: higher = more signal;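 note: score merges spot fluorescence near 667 nm with spot signal-to-noise ratio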
[18] = tested on: Noggin (protein binding on small-molecule microarray); assay: Noggin binders on small-molecule microarray, primary screen, biochemical, 635/667 nm fluorescence (AID 1095); details: 635 nm fluorescence, higher = more signal;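 note: score merges 667 nm feature fluorescence with signal to noise over triplicate slides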
[19] = target: Neurogenic locus notch homolog protein 3 (Homo sapiens) (UniProt Q9UM47); assay: NOTCH3 binders on small-molecule microarray, primary screen, biochemical, 635/667 nm fluorescence (AID 1096); details: NOTCH3 binding, 635 nm fluorescence, higher = more signal
[20] = small-molecule microarray binders of probe aEGFR, primary screen, biochemical, biotinylated probe, 635/667 nm fluorescence (AID 1097); details: higher = more signal;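 note: probe is a biotinylated anti-EGFR antibody binding compounds printed on slides; score combines fluorescence near 667 nm and signal to noise of each spot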

Neurogenic locus notch homolog protein 3 (Homo sapiens), sequence (Q9UM47 whole entry, looked up): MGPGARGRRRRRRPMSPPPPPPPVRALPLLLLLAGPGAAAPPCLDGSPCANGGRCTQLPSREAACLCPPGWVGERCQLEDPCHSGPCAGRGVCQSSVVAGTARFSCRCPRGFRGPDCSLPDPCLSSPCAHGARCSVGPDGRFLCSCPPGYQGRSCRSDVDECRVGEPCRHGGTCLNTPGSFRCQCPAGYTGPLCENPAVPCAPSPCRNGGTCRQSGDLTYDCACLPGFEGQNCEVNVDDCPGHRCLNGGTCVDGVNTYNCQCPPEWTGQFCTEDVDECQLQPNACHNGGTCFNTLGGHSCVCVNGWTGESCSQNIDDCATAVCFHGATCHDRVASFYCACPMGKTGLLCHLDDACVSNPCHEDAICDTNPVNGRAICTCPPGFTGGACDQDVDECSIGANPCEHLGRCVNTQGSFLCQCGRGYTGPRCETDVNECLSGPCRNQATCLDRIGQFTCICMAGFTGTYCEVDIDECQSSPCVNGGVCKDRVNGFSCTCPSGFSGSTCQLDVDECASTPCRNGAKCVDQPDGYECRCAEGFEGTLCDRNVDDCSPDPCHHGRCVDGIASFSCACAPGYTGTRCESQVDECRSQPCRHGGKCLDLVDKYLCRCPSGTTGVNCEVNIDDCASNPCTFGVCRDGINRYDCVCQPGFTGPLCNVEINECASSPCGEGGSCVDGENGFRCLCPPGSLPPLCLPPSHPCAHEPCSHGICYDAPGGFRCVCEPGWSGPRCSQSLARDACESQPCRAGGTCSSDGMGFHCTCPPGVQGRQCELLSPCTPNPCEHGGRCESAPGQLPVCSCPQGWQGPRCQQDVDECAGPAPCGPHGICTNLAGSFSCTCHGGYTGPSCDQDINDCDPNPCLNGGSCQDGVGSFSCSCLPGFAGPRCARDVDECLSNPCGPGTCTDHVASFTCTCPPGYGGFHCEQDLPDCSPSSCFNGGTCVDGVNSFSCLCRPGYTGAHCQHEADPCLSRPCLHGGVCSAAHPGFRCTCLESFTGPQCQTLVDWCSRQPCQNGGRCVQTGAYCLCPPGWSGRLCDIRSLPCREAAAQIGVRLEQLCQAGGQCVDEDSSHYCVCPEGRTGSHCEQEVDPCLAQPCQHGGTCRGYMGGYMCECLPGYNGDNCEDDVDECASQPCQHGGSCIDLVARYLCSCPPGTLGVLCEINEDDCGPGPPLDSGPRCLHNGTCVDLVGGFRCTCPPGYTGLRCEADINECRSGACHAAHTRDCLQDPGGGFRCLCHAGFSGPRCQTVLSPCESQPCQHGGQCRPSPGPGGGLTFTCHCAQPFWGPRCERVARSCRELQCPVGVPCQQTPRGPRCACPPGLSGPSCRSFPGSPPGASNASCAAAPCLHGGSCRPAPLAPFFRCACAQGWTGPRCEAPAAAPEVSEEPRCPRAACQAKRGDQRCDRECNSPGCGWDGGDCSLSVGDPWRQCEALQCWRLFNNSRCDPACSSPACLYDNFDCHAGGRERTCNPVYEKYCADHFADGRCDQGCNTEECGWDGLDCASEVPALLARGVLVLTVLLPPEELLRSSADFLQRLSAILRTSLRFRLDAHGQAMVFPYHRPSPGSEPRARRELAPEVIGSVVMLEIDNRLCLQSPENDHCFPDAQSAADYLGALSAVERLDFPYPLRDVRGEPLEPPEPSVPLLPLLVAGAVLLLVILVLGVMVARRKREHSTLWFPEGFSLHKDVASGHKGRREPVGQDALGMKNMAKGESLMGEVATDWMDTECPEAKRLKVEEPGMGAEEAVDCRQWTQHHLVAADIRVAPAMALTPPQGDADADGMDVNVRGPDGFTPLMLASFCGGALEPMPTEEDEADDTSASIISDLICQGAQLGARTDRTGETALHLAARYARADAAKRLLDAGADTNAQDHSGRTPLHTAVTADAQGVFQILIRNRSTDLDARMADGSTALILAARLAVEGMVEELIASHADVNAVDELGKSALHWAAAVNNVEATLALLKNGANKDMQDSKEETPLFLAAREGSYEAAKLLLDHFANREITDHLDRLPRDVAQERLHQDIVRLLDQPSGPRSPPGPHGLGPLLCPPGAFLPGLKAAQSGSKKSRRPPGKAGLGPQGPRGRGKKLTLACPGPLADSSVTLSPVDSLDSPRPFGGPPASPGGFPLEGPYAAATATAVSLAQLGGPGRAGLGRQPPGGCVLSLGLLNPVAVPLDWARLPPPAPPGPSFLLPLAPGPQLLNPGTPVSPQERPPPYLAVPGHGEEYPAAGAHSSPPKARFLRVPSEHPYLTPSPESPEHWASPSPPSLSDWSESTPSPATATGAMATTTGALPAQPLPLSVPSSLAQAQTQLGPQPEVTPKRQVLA
Torsin-1A-interacting protein 2 (Homo sapiens), sequence (Q8NFQ8 whole entry, looked up): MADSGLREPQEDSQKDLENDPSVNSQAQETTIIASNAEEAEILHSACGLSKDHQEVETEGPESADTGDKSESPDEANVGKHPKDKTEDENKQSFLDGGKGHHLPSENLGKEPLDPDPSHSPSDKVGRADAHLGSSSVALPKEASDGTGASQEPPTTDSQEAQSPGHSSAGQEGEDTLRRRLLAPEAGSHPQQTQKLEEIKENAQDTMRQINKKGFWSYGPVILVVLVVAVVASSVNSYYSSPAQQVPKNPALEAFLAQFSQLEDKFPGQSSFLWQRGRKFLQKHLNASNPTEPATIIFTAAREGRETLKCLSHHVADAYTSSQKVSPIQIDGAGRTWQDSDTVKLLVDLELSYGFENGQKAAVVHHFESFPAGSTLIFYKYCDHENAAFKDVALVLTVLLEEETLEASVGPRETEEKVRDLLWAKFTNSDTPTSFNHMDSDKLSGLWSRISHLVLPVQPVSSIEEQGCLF
Pro-neuregulin-1, membrane-bound isoform (Homo sapiens), sequence (Q02297 whole entry, looked up, the tested form may be a part, canonical isoform): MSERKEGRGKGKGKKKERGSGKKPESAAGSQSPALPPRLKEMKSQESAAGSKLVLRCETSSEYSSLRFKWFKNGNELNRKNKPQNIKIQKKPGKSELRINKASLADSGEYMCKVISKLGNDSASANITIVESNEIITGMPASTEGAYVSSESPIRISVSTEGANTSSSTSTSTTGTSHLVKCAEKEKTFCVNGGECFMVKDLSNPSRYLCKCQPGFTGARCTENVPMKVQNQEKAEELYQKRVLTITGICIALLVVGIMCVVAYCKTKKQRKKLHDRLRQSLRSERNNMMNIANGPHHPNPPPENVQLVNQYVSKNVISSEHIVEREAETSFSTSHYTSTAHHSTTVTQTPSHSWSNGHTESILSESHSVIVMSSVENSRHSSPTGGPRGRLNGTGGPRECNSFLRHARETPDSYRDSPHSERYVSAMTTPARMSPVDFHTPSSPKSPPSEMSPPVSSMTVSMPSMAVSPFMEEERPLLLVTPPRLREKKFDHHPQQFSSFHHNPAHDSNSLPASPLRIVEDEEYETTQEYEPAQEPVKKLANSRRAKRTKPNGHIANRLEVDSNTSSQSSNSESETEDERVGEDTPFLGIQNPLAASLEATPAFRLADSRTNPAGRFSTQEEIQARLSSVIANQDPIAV

Row | SMILES | composite z-score [1] | composite z-score [2] | composite z-score [3] | composite z-score [4] | composite z-score [5] | composite z-score [6] | composite z-score [7] | z-score [8] | composite z-score [9] | composite z-score [10] | composite z-score [11] | z-score [12] | z-score [13] | z-score [14] | composite z-score [15] | z-score [16] | composite z-score [17] | composite z-score [18] | composite z-score [19] | composite z-score [20]
1 | O=C(NN=C1C[C@@H](O)[C@@H](O)[C@@H]2[C@@H]3C(=O)N(C4CCCCC4)C(=O)[C@@H]3CC[C@H]12)OCc1ccccc1 | 1.01 | 0.553 | 0.0679 | 0.0977 | 1.1 | -0.131 | -0.287 | -0.242 (inactive) | 0.324 | -0.558 | -0.511 | 0.298 (inactive) | 0.267 (inactive) | 0.799 (inactive) | 0.352 | -0.0442 (inactive) | -0.0239 | -0.177 | -0.0963 | -0.0461
2 | O=C1C[C@@H](O)[C@@H](O)[C@@H]2[C@@H]3C(=O)N(Cc4ccc5c(c4)OCO5)C(=O)[C@@H]3CC[C@H]12 | -0.296 | 0.348 | -0.0218 | 0.477 | 0.558 | 0.229 | 0.29 | 0.376 (inactive) | 0.078 | 0.0505 | 0.0008 | 0.264 (inactive) | -0.587 (inactive) | -0.511 (inactive) | 0.443 | 0.378 (inactive) | -0.136 | 0.318 | 0.406 | 0.0135
3 | CC(C)=CCCC(C)=CCON=C1C[C@@H](O)[C@@H](O)[C@@H]2[C@@H]3C(=O)N(Cc4ccccc4)C(=O)[C@@H]3CC[C@@H]12 | -0.249 | 0.585 | -0.0548 | 0.649 | 0.194 | 0.34 | 1.05 | 0.365 (inactive) | 0.172 | 0.204 | 1.09 | 0.432 (inactive) | -0.114 (inactive) | -0.535 (inactive) | -0.859 | 0.326 (inactive) | -0.114 | 1.33 | 0.637 | 0.012
4 | COC(=O)CC=C[C@@H](C)[C@@H](C=NO[C@@H](C)c1cc(-c2c(C)cc(C)cc2C)no1)NS(=O)(=O)c1ccc(C)cc1 | 1.38 | -0.498 | -0.144 | -1.29 | -1.06 | -0.647 | -0.631 | 0.295 (inactive) | -0.176 | -0.236 | -0.84 | -0.0649 (inactive) | 0.679 (inactive) | 0.905 (inactive) | -0.227 | -0.881 (inactive) | 0.0221 | -2.2 | -2.03 | -0.224
5 | COC(=O)[C@H](C)NC(=O)CCC1CC(OC(=O)NCCc2ccc(F)cc2)CC2(CCCC(COC(=O)NCCC(C)C)O2)O1 (stereo not given in full) | -0.279 | -0.0132 | -0.0407 | 1.11 | 0.824 | 1.26 | 0.888 | 0.033 (inactive) | 0.281 | -0.13 | 0.173 | -1.79 (inactive) | -0.148 (inactive) | -0.104 (inactive) | 2.22 | -0.641 (inactive) | -0.209 | 1.06 | 0.49 | -0.111
